# Data from the OligoGym collection.
# Molecular target: RSPH9
# Experiment: pooled miR-30 sensor sort-seq; sequence = guide strand
# Conditions: shRNA
# Further: reference of the scale not given here.
row,Sequence,sensor-assay potency score (higher = more potent)
1,TTCACCTTCATTCACCTTCTGC,-0.502
2,TAGCCATAGTTCTTGGTGCGGG,-0.956
3,TCTTATTCTTTAGCTCAACAGG,-1.48
4,TTTGGGAATGTCATGCTCCAAG,-0.888
5,TATTCTTTAGCTCAACAGGCTC,-1.09
6,TTGATCTGGACCACTATTTCTT,-0.0516
7,TATTTCTTCTTCAAAGACTTTT,-0.914

# Molecular target: RTF1
# Experiment: as above
# Conditions: shRNA
row,Sequence,sensor-assay potency score (higher = more potent)
1,TTTCTCTGTCATCTGTTCCAGA,-0.00304
2,TACAATCTCTTCAATGTCCTGA,0.771
3,TTTGAGACAAACTCTAAACGGA,0.185
4,TTCATCATCAGAGTAGACCTCA,0.818
5,TTCTTGATTTCAAATCTTCTTT,-0.27
6,TTTTTCTTGATTTCAAATCTTC,-0.239
7,TTGAGACAAACTCTAAACGGAA,-0.778
8,TTGAGATTTCTTGTCTAGTTTC,-0.921
9,TTCGTTTTTCTCGCTCTGCTTT,-0.471
10,TACTTTGAACAGATCTTCTGAG,0.376
11,ATTGATTTCATCTAGAGTGGGC,0.501
